The record followed here is PubChem BioAssay (NCI).

This is part of a sample that, as a whole, favours compounds with a hit. Of some 83,000 tested, about 20% had one in any assay.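 Plates (96-well) were seeded with cells, treated with compound at one concentration, and incubated for 48 hours before percent growth was determined.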 A number with no mark means an inactive call. The source made the active and inactive calls. Rule for the calls: active = growth percent below 10; inactive = the rest.

Among the test systems are NCI-H23 lung; NCI-H226 lung; NCI-H322M lung; HOP-62 NSCLC; NCI-H460 lung; HOP-92 NSCLC; NCI-H522 lung; A549/ATCC NSCLC; 786-0 renal; COLO 205 colon.
Assay in all cases: NCI-60 one-dose screen, 48 h (100 = growth as untreated, 0 = no growth, -100 = all killed)
Conditions in all cases: 10 µM unless noted

For the molecule `O=C1NC(=O)C(CC(=O)n2c(-c3ccccc3)nc3ccccc32)C(=O)N1`, the growth in the assay with NCI-H23 lung is 97.4%; in the assay with NCI-H226 lung, 97.7%; in the assay on NCI-H322M lung, 100%; in the assay on HOP-62 NSCLC it was 94.4%; in the assay with NCI-H460 lung it was 102%; in the assay on HOP-92 NSCLC, 97.5%. Also, the growth with NCI-H522 lung is 93%; with A549/ATCC NSCLC, 101%; in the assay on 786-0 renal, 99.7%; in the assay with COLO 205 colon it was 118%.

As for `C=C1C(=O)O[C@H]2[C@H]1CC/C(Cn1cc(Cn3ccc4cc(Cl)ccc43)nn1)=C\CC[C@@]1(C)O[C@@H]21`, the growth in the assay with NCI-H23 lung was 13.1%; in the assay with NCI-H226 lung, 61.4%; in the assay with NCI-H322M lung, 76.6%; in the assay on HOP-62 NSCLC, 75.7%; with NCI-H460 lung it was 64.2%; with HOP-92 NSCLC, -61.6% (active). The growth in the assay with NCI-H522 lung was -76% (active); in the assay with A549/ATCC NSCLC it was 48.5%; in the assay with 786-0 renal it was -71.4% (active); in the assay on COLO 205 colon, -82.3% (active).

For the molecule `CC(=O)O[C@H]1CC[C@]2(C)[C@H]3CC[C@@H]4[C@H]5[C@H](C(C)C)CC[C@]5(C(=O)OCC(CO)(CO)N=C(N)N)CC[C@@]4(C)[C@]3(C)CC[C@H]2C1(C)C`, the growth in the assay on NCI-H23 lung is 77.7%; in the assay on NCI-H226 lung, 91.4%; with NCI-H322M lung, 70.2%; in the assay with HOP-62 NSCLC, 86.1%; in the assay on NCI-H460 lung, -32.4% (active); in the assay with HOP-92 NSCLC, 32%. Also, the growth was -69.6% (active) in the assay on NCI-H522 lung, 54.6% with A549/ATCC NSCLC, 74.3% in the assay with 786-0 renal and -89.9% (active) with COLO 205 colon.

With `NCc1cn2cc(Cl)sc2n1`, the growth was 107% with NCI-H23 lung; 101% in the assay with NCI-H226 lung; 90.3% in the assay with NCI-H322M lung; 112% in the assay on HOP-62 NSCLC; 103% with NCI-H460 lung; 101% in the assay on HOP-92 NSCLC. For the same molecule, the growth in the assay with NCI-H522 lung is 95.5%; in the assay on A549/ATCC NSCLC it was 92.9%; with 786-0 renal, 106%; in the assay on COLO 205 colon, 114%.

As for `C(=N\Nc1ccccn1)/c1ccccn1`, the growth was 12.1% with NCI-H23 lung; 16% with NCI-H226 lung; 15.7% with NCI-H322M lung; 19.2% in the assay on HOP-62 NSCLC; 7.9% (active) with NCI-H460 lung; 79.1% in the assay with HOP-92 NSCLC. Moreover, the growth was -9.71% (active) in the assay on NCI-H522 lung, 12.2% in the assay with A549/ATCC NSCLC, -41.9% (active) with 786-0 renal and 34.6% with COLO 205 colon.

`Cc1ccccc1CCO`: the growth with NCI-H23 lung was 100%; with NCI-H226 lung, 93.7%; in the assay on NCI-H322M lung, 90.8%; in the assay with HOP-62 NSCLC, 89.1%; with NCI-H460 lung, 105%; in the assay with HOP-92 NSCLC it was 104%. The growth was 76.2% in the assay with NCI-H522 lung, 85.4% in the assay on A549/ATCC NSCLC, 100% in the assay with 786-0 renal and 92.7% with COLO 205 colon.

With `CC(=O)C1=C(O)C=C2Oc3c(C(=O)/C=C/c4cc(C(F)(F)F)cc(C(F)(F)F)c4)c(O)c(C)c(O)c3[C@]2(C)C1=O`, the growth in the assay with NCI-H23 lung is -55.8% (active); with NCI-H226 lung it was -56.5% (active); in the assay with NCI-H322M lung, -44.8% (active); with HOP-62 NSCLC it was -52.6% (active); with NCI-H460 lung it was -32.6% (active); in the assay on HOP-92 NSCLC, -41.2% (active). In addition, the growth with NCI-H522 lung is -36% (active); in the assay with A549/ATCC NSCLC, -46.7% (active); in the assay on 786-0 renal, -46.3% (active); in the assay on COLO 205 colon it was -66.6% (active).

Regarding `Nc1nc2c(c3ncccc13)C(c1cccc(Br)c1)Cc1ncccc1-2` (stereo not given), the growth is 39.5% in the assay with NCI-H23 lung; 72% with NCI-H226 lung; 41.6% in the assay on NCI-H322M lung; 20.3% in the assay with HOP-62 NSCLC; 10.6% in the assay on NCI-H460 lung; 67.2% in the assay with HOP-92 NSCLC. Besides, the growth with NCI-H522 lung is -12.4% (active); in the assay with A549/ATCC NSCLC it was 9.92% (active); in the assay with 786-0 renal, 21.3%; in the assay on COLO 205 colon, -36.1% (active).

With `O=C1c2cccnc2C(=O)c2c1c(C(=O)OCCN1CCCCC1)c1ccccn21`, the growth was -53.2% (active) in the assay on NCI-H23 lung; -15.3% (active) with NCI-H226 lung; -81.7% (active) in the assay on NCI-H322M lung; -34.5% (active) in the assay with HOP-62 NSCLC; -16.7% (active) in the assay on NCI-H460 lung; 12.5% in the assay with HOP-92 NSCLC. The growth was -64.5% (active) in the assay on NCI-H522 lung, -46.6% (active) in the assay with A549/ATCC NSCLC, -45.9% (active) with 786-0 renal and -70.3% (active) in the assay on COLO 205 colon.

As to `CCN(CC)CCC(=O)Nc1ccc(Cn2nnc3c2C(=O)c2nnn(Cc4ccc(NC(=O)CCN(CC)CC)cc4)c2C3=O)cc1`, the growth in the assay with NCI-H23 lung was -24.6% (active); with NCI-H226 lung, -49.5% (active); in the assay with NCI-H322M lung, -75.3% (active); in the assay with HOP-62 NSCLC, -34.5% (active); with NCI-H460 lung, -29.7% (active); with HOP-92 NSCLC, -44.3% (active). Besides, the growth in the assay on NCI-H522 lung is -73.5% (active); with A549/ATCC NSCLC, -58.1% (active); in the assay with 786-0 renal it was 88.7%; with COLO 205 colon, -86.7% (active).

Regarding `CC1(C)CC(C(=O)OCCCCCCCCCCC[P+](c2ccccc2)(c2ccccc2)c2ccccc2)C(C)(C)N1O` (stereo not given), the growth in the assay on NCI-H23 lung is -61.1% (active); in the assay with NCI-H226 lung it was -65.6% (active); in the assay on NCI-H322M lung, -20.6% (active); in the assay with HOP-62 NSCLC, -45.5% (active); in the assay on NCI-H460 lung it was -79.8% (active); with HOP-92 NSCLC, -68.8% (active). Moreover, the growth with NCI-H522 lung was -29.4% (active); in the assay on A549/ATCC NSCLC, -42.6% (active); with 786-0 renal, -75.4% (active); in the assay on COLO 205 colon, -79.9% (active).

For the molecule `Nc1nc2ccc(-c3nc4ccc5[nH]ncc5c4c4c3CCC4)cc2s1`, the growth in the assay on NCI-H23 lung was 24.2%; in the assay with NCI-H226 lung, 22.7%; in the assay with NCI-H322M lung, 25.8%; in the assay on HOP-62 NSCLC it was 3.53% (active); in the assay with NCI-H460 lung, 2.53% (active); in the assay with HOP-92 NSCLC it was -4.3% (active). The growth was -29.4% (active) in the assay on NCI-H522 lung, 32.2% in the assay with A549/ATCC NSCLC, 25.6% in the assay with 786-0 renal and -2.69% (active) in the assay on COLO 205 colon.

For `Cc1cc2c(cc1C)NC1=C(N2)OC(c2c3ccccc3cc3ccccc23)C1=O` (stereo not given), the growth in the assay with NCI-H23 lung was 15.2%; in the assay with NCI-H226 lung, 52%; with NCI-H322M lung, 45.9%; in the assay on HOP-62 NSCLC, 31.9%; with NCI-H460 lung, 2.12% (active); in the assay on HOP-92 NSCLC, 71.9%. The growth with NCI-H522 lung was -5.18% (active); in the assay with A549/ATCC NSCLC it was 26.7%; in the assay with 786-0 renal it was 29.9%; in the assay with COLO 205 colon, -40.7% (active).
